Reference: PubChem BioAssay (Tox21)
A number with no mark means an inactive call. Results filed as inconclusive are left out. Where a call stands in place of a potency, no number is given. Calls of active or inactive are those of the source. Unless noted, the call rests on the fitted dose curve; in most records, active means well fitted curve in the direction sought with a large enough effect in the repeat runs; inconclusive means weak or mixed curves; inactive means no such curve, though single readings can be large; an effect the other way counts as inactive or inconclusive.

Assays:
[1] = qHTS assay for identifying genotoxic compounds that show differential cytotoxicity against isogenic chicken DT40 cell lines with known DNA damage response pathways - wild type cell line (AID 743012); further: nearly all actives have a fitted effect of over 60% in size; further: potency means the concentration at half of the fitted maximal effect
Summary of the method: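 Parental DNA repair-proficient DT40 cells, 300 per well, were pre-incubated ~0.5 h at 37 C/5% CO2, pin-dosed with compounds in DMSO, then incubated 40 h. Viability was read as CellTiter-Glo luminescence after 30 min at room temperature.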

[2] = qHTS assay for identifying genotoxic compounds that show differential cytotoxicity against isogenic chicken DT40 cell lines with known DNA damage response pathways - Rev3 mutant cell line (AID 743014); further: nearly all actives have a fitted effect of over 55% in size; further: potency means the concentration at half of the fitted maximal effect
[3] = qHTS assay for identifying genotoxic compounds that show differential cytotoxicity against isogenic chicken DT40 cell lines with known DNA damage response pathways - Rad54/Ku70 mutant cell line (AID 743015); further: nearly all actives have a fitted effect of over 60% in size; further: potency means the concentration at half of the fitted maximal effect
[4] = qHTS assay to identify small molecule antagonists of the androgen receptor (AR) signaling pathway - cell viability counter screen (AID 743033; further: nearly all actives have a fitted effect of over 45% in size; further: potency means the concentration at half of the fitted maximal effect)
[5] = molecular target: Androgen receptor (Homo sapiens) (UniProt P10275); assay: qHTS assay to identify small molecule antagonists of the androgen receptor (AR) signaling pathway using the MDA cell line (AID 743042; further: nearly all actives have a fitted effect of over 55% in size)
Chain of Androgen receptor (Homo sapiens) (P10275 whole entry, looked up): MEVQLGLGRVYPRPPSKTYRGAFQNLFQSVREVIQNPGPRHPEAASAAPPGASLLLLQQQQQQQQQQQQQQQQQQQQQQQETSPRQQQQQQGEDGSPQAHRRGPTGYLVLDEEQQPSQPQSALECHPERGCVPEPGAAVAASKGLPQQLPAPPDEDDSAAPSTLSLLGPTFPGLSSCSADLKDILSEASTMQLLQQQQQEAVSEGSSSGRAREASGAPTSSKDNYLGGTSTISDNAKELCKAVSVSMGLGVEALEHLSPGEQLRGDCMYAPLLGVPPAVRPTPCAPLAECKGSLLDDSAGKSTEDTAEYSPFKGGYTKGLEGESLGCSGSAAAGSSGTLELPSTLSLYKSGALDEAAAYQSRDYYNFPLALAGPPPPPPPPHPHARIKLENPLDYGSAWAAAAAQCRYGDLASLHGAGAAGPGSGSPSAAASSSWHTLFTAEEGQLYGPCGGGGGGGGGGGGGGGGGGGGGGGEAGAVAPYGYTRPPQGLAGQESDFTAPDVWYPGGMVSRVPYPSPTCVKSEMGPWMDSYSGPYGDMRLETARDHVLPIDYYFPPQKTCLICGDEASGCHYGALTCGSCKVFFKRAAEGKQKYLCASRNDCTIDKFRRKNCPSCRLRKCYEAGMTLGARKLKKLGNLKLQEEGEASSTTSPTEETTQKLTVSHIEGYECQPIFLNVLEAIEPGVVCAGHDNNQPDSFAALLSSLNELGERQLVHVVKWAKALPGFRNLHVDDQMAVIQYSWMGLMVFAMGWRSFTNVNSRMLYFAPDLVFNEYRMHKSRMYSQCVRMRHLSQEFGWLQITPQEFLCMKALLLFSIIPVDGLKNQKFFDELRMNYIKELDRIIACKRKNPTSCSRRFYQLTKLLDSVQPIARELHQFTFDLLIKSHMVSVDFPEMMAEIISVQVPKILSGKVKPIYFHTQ
Summary of the method: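 Antagonist mode: compounds plus R1881 agonist added to MDA-kb2 AR-luc cells, incubated 16 h at 37C. Luciferase reporter luminescence quantified, with multiplexed CellTiter-Fluor readout for cell viability.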

[6] = qHTS assay to identify small molecule antagonists of the thyroid receptor (TR) signaling pathway - cell viability counter screen (AID 743064); further: nearly all actives have a fitted effect of over 50% in size; further: potency means the concentration at half of the fitted maximal effect
Summary of the method: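 Counter screen for cytotoxicity: compound plus T3 (1 nM final) on GH3.TRE-Luc cells, 23.5 h at 37 °C, then fluorescence viability readout with CellTiter-Fluor.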

[7] = qHTS assay to identify small molecule antagonists of the thyroid receptor (TR) signaling pathway (AID 743065); further: nearly all actives have a fitted effect of over 55% in size; further: potency means the concentration at half of the fitted maximal effect
Summary of the method: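 Antagonism measured as loss of luciferase signal in GH3 cells stably carrying a TRE-luciferase reporter, co-treated with compound and T3 (1 nM final) for 23.5 h at 37 C. Viability was read in the same well by CellTiter-Fluor.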

[8] = qHTS assay to identify small molecule antagonists of the estrogen receptor alpha (ER-alpha) signaling pathway - cell viability counter screen (AID 743074; calls by dose curve;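 further: HEK293 cells carrying ER-alpha-UAS-bla reporter stimulated with 17beta-estradiol; nearly all actives have a fitted effect of over 45% in size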; further: potency means the concentration at half of the fitted maximal effect)
Aromatase (Homo sapiens) = Aromatase (Homo sapiens) (UniProt P11511); assay: qHTS assay to identify aromatase inhibitors (AID 743083); further: nearly all actives have a fitted effect of over 55% in size; further: potency means the concentration at half of the fitted maximal effect
Chain of Aromatase (Homo sapiens) (P11511 whole entry, looked up): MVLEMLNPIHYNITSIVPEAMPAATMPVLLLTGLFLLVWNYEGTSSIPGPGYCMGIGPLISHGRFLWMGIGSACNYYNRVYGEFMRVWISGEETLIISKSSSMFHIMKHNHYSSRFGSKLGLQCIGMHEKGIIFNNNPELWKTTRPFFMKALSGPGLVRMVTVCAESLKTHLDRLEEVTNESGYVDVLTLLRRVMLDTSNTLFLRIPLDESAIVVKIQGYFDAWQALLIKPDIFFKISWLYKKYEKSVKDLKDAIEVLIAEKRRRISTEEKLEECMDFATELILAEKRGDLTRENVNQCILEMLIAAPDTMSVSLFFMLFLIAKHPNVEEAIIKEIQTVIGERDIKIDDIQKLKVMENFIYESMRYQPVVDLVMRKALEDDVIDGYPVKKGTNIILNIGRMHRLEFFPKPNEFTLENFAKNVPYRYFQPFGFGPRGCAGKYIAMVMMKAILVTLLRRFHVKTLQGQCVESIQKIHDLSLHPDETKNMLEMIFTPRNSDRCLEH

[9] = qHTS assay to identify small molecule antagonists of the androgen receptor (AR) signaling pathway using the MDA cell line - cell viability counter screen (AID 743041; further: nearly all actives have a fitted effect of over 45% in size; further: potency means the concentration at half of the fitted maximal effect)
Summary of the method: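 Cells were plated at 3,000 per well and left 5 h. Compounds in DMSO were then pinned in, followed by R1881. After 16 h at 37C, CellTiter-Fluor fluorescence gave viability.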

[10] = molecular target: Estrogen receptor (Homo sapiens) (UniProt P03372); assay: qHTS assay to identify small molecule antagonists of the estrogen receptor alpha (ER-alpha) signaling pathway (AID 743069; active means well fitted curve in the direction sought with a large enough effect in the signal ratio in the repeat runs, not every such curve was filed as active; the % refers to the signal ratio; further: potency means the concentration at half of the fitted maximal effect)
Chain of Estrogen receptor (Homo sapiens) (P03372 whole entry, looked up): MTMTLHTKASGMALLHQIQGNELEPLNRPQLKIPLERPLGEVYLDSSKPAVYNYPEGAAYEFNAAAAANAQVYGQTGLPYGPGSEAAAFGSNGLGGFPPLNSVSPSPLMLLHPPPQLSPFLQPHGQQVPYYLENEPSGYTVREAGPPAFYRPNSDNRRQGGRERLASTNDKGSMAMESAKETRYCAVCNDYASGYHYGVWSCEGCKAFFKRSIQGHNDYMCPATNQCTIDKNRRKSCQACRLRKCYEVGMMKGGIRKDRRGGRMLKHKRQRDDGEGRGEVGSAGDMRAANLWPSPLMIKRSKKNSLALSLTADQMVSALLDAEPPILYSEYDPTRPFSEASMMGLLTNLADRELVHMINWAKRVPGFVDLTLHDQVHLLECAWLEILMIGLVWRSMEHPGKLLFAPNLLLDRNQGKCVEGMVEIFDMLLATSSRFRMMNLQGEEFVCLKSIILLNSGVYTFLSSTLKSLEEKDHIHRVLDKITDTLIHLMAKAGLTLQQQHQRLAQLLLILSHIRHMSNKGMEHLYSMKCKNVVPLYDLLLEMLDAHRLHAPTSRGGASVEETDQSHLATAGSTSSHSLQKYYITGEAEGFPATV
Summary of the method: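 ER-alpha-UAS-bla GripTite HEK293 line; 2% charcoal-stripped FBS overnight; plated, 4 hr 37C/5% CO2; cpd in DMSO + 17beta-estradiol, 18 hr 37C; LiveBLAzer B/G FRET substrate 2 hr RT; fluorescence intensity.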

[11] = qHTS assay to identify small molecule antagonists of the estrogen receptor alpha (ER-alpha) signaling pathway using the BG1 cell line (AID 743080; calls by dose curve;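 further: BG1 cells stimulated with 17beta-estradiol alongside compound; nearly all actives have a fitted effect of over 25% in size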; further: potency means the concentration at half of the fitted maximal effect)
Summary of the method: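 BG1-Luc-4E2 cells (endogenous full-length ER-alpha, stable 4×ERE-luciferase) were starved 5 days in phenol-red-free medium with 10% charcoal-stripped FBS, plated 24 h, then given compound plus 17beta-estradiol for 21.5 h at 37 C; ONE-Glo luminescence read after 30 min.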

[12] = qHTS assay to identify small molecule antagonists of the estrogen receptor alpha (ER-alpha) signaling pathway using the BG1 cell line - cell viability counter screen (AID 743081);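 further: compound given together with 17beta-estradiol as the ER stimulus; nearly all actives have a fitted effect of over 45% in size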; further: potency means the concentration at half of the fitted maximal effect
[13] = molecular target: Androgen receptor (Homo sapiens) (UniProt P10275); assay: qHTS assay to identify small molecule antagonists of the androgen receptor (AR) signaling pathway (AID 743035; active means well fitted inhibition curve with a large enough effect in the signal ratio in the repeat runs, not every such curve was filed as active; the % refers to the signal ratio)
Summary of the method: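 HEK293 cells stably carrying a UAS-driven beta-lactamase reporter (AR-UAS-bla GripTite) were plated for 4 h at 37C, then given compound and the agonist R1881 and incubated 16 h. Reporter activity was read by LiveBLAzer B/G FRET fluorescence after 2 h at room temperature.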

[14] = molecular target: Androgen receptor (Homo sapiens) (UniProt P10275); assay: qHTS assay to identify small molecule agonists of the androgen receptor (AR) signaling pathway (AID 743036; active means well fitted activation curve with a large enough effect in the signal ratio in the repeat runs, with a control signal flat, not every such curve was filed as active; the % refers to the signal ratio)
Summary of the method: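 In this Tox21 qHTS, 2,000 HEK293 AR-bla cells per well were incubated with compounds for 16 h at 37C and 5% CO2. Fluorescence intensity was recorded 2 h after adding LiveBLAzer B/G FRET substrate at room temperature.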

[15] = system: thyroid hormone receptor (rat, GH3 cells); assay: qHTS assay to identify small molecule agonists of the thyroid receptor (TR) signaling pathway (AID 743066; calls by dose curve)
[16] = molecular target: Estrogen receptor (Homo sapiens) (UniProt P03372); assay: qHTS assay to identify small molecule agonists of the estrogen receptor alpha (ER-alpha) signaling pathway (AID 743075; calls by dose curve; further: potency means the concentration at half of the fitted maximal effect); details: HEK293 ER-alpha-UAS-bla, beta-lactamase FRET ratio, 18 h; activation: at 70.1 µM (top of the series)
[17] = molecular target: Estrogen receptor (Homo sapiens) (UniProt P03372); assay: qHTS assay to identify small molecule agonists of the estrogen receptor alpha (ER-alpha) signaling pathway using the BG1 cell line (AID 743079); details: BG1Luc4E2 cells, ERE-luciferase agonist, 22 h; further: nearly all actives have a fitted effect of over 20% in size; further: potency means the concentration at half of the fitted maximal effect
[18] = molecular target: Androgen receptor (Homo sapiens) (UniProt P10275); assay: qHTS assay to identify small molecule agonists of the androgen receptor (AR) signaling pathway using the MDA cell line (AID 743040; further: nearly all actives have a fitted effect of over 20% in size)
Summary of the method: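 Cells plated, 5 h at 37C/0% CO2; compound or DMSO pinned; 16 h at 37C; ONE-Glo added; luminescence measured after 30 min at room temperature. Reporter line: MDA-kb2 with MMTV-luciferase responsive to AR and GR.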

SMILES	Potency [1]	Potency [2]	Potency [3]	Potency [4]	Potency [5]	Potency [6]	Potency [7]	Potency [8]	Potency (Aromatase (Homo sapiens))	Potency [9]	Potency [10]	Potency [11]	Potency [12]	Potency [13]	Potency [14]	Potency [15]	Potency [16]	activation ([17]; at 95 µM (top of the series)) [%]	Potency [18]	Potency [17]
CCCCCCCCNC(C)C(O)c1ccc(SC(C)C)cc1 (configuration not stated)	1.88 µM (active)	1.68 µM (active)	1.68 µM (active)	21.3 µM (active)	inactive	5.31 µM (active)	5.96 µM (active)	9.52 µM (active)	29.8 µM (active)											
CCCCCCCC[N+](CCCCCCCC)(CCCCCCCC)CCCCCCCC	2.43 µM (active)	1.37 µM (active)	1.37 µM (active)	0.308 µM (active)		3.43 µM (active)		15.5 µM (active)	2.16 µM (active)	4.32 µM (active)	38.8 µM [cytotoxic] (active)	1.72 µM (active)	24.3 µM (active)							
ON=C1CCCC1	inactive	inactive	inactive	inactive	inactive	inactive	inactive	inactive	inactive	inactive	inactive	inactive	inactive	inactive	inactive	inactive	inactive	13.6		
C1CCCC1	inactive	inactive	inactive	inactive		inactive	inactive	inactive	inactive	inactive			inactive			inactive				
OC1(c2ccc(Cl)c(C(F)(F)F)c2)CCN(CCCC(c2ccc(F)cc2)c2ccc(F)cc2)CC1	4.22 µM (active)	7.5 µM (active)	5.96 µM (active)	19 µM (active)		5.96 µM (active)	5.96 µM (active)	26.8 µM (active)	7.5 µM (active)	inactive			inactive							
CCCN(CCC)C(=O)C(CCC(=O)OCCCN1CCN(CCOC(=O)Cc2c(C)n(C(=O)c3ccc(Cl)cc3)c3ccc(OC)cc23)CC1)NC(=O)c1ccccc1 (configuration not stated)	23.7 µM (active)	26.6 µM (active)	23.7 µM (active)	inactive		13.3 µM (active)	26.6 µM (active)	inactive		inactive		inactive	inactive				7.56 µM [activator] (active)		inactive	0.211 µM (active)
Nc1ccc2c3c(cccc13)-c1ccccc1-2	61.8 µM (active)	27.6 µM (active)	55 µM (active)	inactive	inactive		43.7 µM (active)									inactive				8.72 µM (active)
C[C@H]1[C@H]2CC[C@H]3[C@@H]4CC=C5C[C@@H](N(C)C)CC[C@]5(C)[C@H]4CC[C@]23CN1C	15 µM (active)	11.9 µM (active)	16.8 µM (active)	inactive		inactive	inactive	inactive	inactive	inactive					inactive	inactive				
Oc1ccc(N=Nc2ccccc2)cc1																				6.19 µM (active)
